Measured values: PubChem BioAssay AID623911 (Vanderbilt High Throughput Screening Facility, 2012)
Out of some 2,100 compounds screened, about 770 (37%) were called active.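 The calls were made as follows: active = by-eye trace score of 1 for enhancers or -1 for inhibitors, so actives lie on both sides (some results past the limit were not filed as active); inactive = score 0, or 3 fluorescent, or 4 baseline rise.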 This is one part of the list.

Molecular target: G protein-activated inward rectifier potassium channel 2 (Homo sapiens) + G protein-activated inward rectifier potassium channel 1 (Homo sapiens) (UniProt P48051+P48549)
Assay: GIRK1/2 thallium flux modulators, retest, confirmation, cell-based, HEK293 rmGlu8/hGIRK1/2, FluoZin-2 (AID 623911)
Conditions: HEK293 rmGlu8/hGIRK1/2, thallium flux FluoZin-2; actives lie on both sides; glutamate co-added at its EC20 level

Sequence of G protein-activated inward rectifier potassium channel 2 (Homo sapiens) + G protein-activated inward rectifier potassium channel 1 (Homo sapiens) (P48051 whole entry, looked up): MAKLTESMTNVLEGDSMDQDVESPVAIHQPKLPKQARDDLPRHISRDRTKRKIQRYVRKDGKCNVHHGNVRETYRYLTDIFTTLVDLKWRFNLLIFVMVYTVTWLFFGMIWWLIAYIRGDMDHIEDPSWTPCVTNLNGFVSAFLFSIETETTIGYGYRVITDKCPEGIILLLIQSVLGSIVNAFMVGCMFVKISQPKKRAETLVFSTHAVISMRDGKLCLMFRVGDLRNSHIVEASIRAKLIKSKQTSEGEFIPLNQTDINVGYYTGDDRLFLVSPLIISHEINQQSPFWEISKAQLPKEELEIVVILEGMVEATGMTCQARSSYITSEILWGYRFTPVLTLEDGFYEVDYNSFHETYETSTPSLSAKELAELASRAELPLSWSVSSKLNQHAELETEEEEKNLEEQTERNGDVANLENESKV
Sequence of G protein-activated inward rectifier potassium channel 2 (Homo sapiens) + G protein-activated inward rectifier potassium channel 1 (Homo sapiens) (P48549 whole entry, looked up): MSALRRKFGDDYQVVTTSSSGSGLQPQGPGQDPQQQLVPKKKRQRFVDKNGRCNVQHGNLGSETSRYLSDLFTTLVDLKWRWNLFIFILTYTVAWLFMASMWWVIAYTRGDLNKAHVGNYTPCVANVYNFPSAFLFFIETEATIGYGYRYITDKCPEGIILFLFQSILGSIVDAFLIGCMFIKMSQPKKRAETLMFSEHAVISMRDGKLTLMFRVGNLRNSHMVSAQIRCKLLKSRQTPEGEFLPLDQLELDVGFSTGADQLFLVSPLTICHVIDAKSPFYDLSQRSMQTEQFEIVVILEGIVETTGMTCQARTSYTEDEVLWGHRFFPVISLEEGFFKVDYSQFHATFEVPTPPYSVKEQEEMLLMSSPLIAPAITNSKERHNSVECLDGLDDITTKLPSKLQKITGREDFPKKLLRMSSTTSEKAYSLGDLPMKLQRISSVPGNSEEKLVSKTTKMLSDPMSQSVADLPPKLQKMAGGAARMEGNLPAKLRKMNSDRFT

Manual score, inactive:
CCc1cccc(NC(=O)NC2CCCCC2)c1 0.5, COCCCN1C(=O)C(=O)/C(=C(/O)c2ccc(C)cc2)C1c1ccccc1 (stereo not given) 0, CC1CN(S(=O)(=O)c2ccc(C(=O)Nc3nnc(-c4ccc5c(c4)CCCC5)o3)cc2)CC(C)O1 (stereo not given) 0, CN1CCN(C(=O)c2sc(=S)n(-c3ccccc3)c2N)CC1 0, CN(C)S(=O)(=O)c1ccc(C(=O)Nc2nnc(-c3ccc4c(c3)CCCC4)o2)cc1 0, Cc1[nH]n(-c2ccccc2)c(=O)c1/C=N/c1ccccn1 0, COC(=O)c1ccc(C(=O)OC)c(NC(=O)CSc2nc(-c3ccco3)cc(C(F)(F)F)n2)c1 -0.5, COc1ccc(/C=C2\C(=O)NC(=S)N2C(=O)c2ccc(F)cc2)cc1 0, CCCc1cc(-c2n[nH]c(=S)n2Cc2ccccc2)cs1 0, CCn1c(=O)c(C(=O)NCCCO)c(O)c2ccccc21 0, CCOC(=O)C1CCCN(C(=O)c2cc(-c3ccccc3)on2)C1 (stereo not given) 0, CCC(C)(C)n1nnnc1C(c1ccccn1)N1CCCCC1 (stereo not given) 0, O=C(Nc1nc2ccccc2s1)c1cc(-c2ccccc2)nn1-c1ccccc1 0, CC1(C)NC(=O)N(CC(O)COc2ccc(-c3ccc(C#N)cc3)cc2)C1=O (stereo not given) 0, CCN1CCN(C(=O)c2ccc3c(=O)n(C4CCCC4)c(=S)[nH]c3c2)CC1 0, COc1cc(/C=C2/C(=O)N=C(N)N2C)cc(OC)c1OC 0, SC(COCc1ccccc1)CN1CCN(Cc2ccc3c(c2)OCO3)CC1 (stereo not given) -0.5, CCc1ccc(NCc2cc3c(C)nn(-c4ccccc4)c3[nH]c2=O)cc1 0, CCOc1ccccc1N1CCN(S(=O)(=O)c2cccs2)CC1 0, CCN(CC)C(=O)CSc1nnc(NC(=O)CCc2ccccc2)s1 0, CCOc1ccc(-c2nc(-c3ccncc3)no2)cc1OCC 0.5, CCOc1ccc(NC(=O)CCC(=O)c2ccc(-c3ccccc3)cc2)cc1 0, CCn1c(-c2ccc(-c3ccccc3)cc2)c[nH]c1=S 0, CC(C)c1ccccc1NC(=O)COC(=O)/C=C/c1cccc([N+](=O)[O-])c1 0, Cc1ccc(S(=O)(=O)c2c(C)cc(C)nc2Cl)c(C)c1 0, COc1ccc(OC)c(C2C(C(=O)c3cccs3)=C(O)C(=O)N2c2cc(C)on2)c1 (stereo not given) 0, CN(C=O)CP(=O)(O)CCN1CCCC1=O 0, O=C(NNS(=O)(=O)c1ccccc1F)c1cccc(S(=O)(=O)N2CCOCC2)c1 0, Nc1nc(Nc2ccccc2)nc(NCc2ccco2)c1[N+](=O)[O-] 0, Cc1ccccc1C(=O)Nc1nc(=S)ss1 0, O=C(CN1C(=O)c2ccccc2C1=O)Nc1sc2c(c1C(=O)NCC1CCCO1)CCC2 (stereo not given) 0, COc1ccccc1NC(=O)COc1ccc(C(F)(F)F)cc1[N+](=O)[O-] 0, CCOC(=O)c1c(NC(=O)C2C3C=CC(C3)C2C(=O)O)sc2c1CCC(CC)C2 (stereo not given) 0, O=C(c1cnn2c(C(F)(F)F)cc(-c3cccs3)nc12)N1CCN(Cc2ccccc2)CC1 -0.5, CCCOc1ccc(NCC(=O)Nc2ccc(C)cc2C)cc1 0, CCOc1ccc(Nc2ncnc(N)n2)cc1 1.5, CCOC(=O)c1nn(-c2ccc(F)cc2)c(C)c1C(C)=O 0, CC1(C)Cc2ccccc2C(/C(=N\Nc2cccc(Cl)c2)C(N)=O)=N1 0, Cc1ccc(NC(=S)N=Nc2c(O)n(C)c3ccc(S(=O)(=O)N4CCOCC4)cc23)cc1 0, CCn1c(O)c(N=NC(=O)CNc2cccc(C)c2)c2ccccc21 0, S=C1Nc2cc(Cl)ccc2Sc2ccccc21 0.5, O=C1c2cccc3c(O)ccc(c23)C(=O)N1Cc1ccccc1 3, O=C(NCCCN1CCN(c2cccc(Cl)c2)CC1)c1cccc(N2CCCC2=O)c1 0, COc1ccc(/C=N/NC(=O)c2nc(-c3ccccc3)cc(-c3ccccc3)n2)cc1 0, Cc1cc2c(cc1C)NC(c1c(C)n(C)n(-c3ccccc3)c1=O)C1=C(CC(C)(C)CC1=O)N2 (stereo not given) 3, Cn1cccc1CNC1CCCC1 0

Manual score, active:
CCCCCn1c(NCc2ccco2)nc2ccccc21 -1, O=C(CCc1ccccc1)NNC(=S)NC(=O)c1ccc(Cl)cc1 1, COc1ccccc1C(=O)NNC(=S)NC(=O)c1ccco1 1, Cc1cc(NC(=O)COc2ccc(Cl)cc2Cl)n(-c2ccccc2)n1 1, Cc1ccc(NC(=O)CN2c3cccc4cccc(c34)S2(=O)=O)cc1S(=O)(=O)N1CCOCC1 1, CN(C)S(=O)(=O)c1cccc(NC(=S)Nc2ccc(Cl)cc2Cl)c1 1, COc1ccc(OCC(=O)NNC(=O)C(=O)Nc2ccc(C)cc2)cc1 1, CC(C)C1Cc2c(sc3c2c(=O)n(Cc2ccccc2)c2nncn32)CO1 (stereo not given) 1, Oc1cccc(NC(=S)Nc2ccc(SC(F)F)cc2)c1 1, O=C(Nc1cccc(Cl)c1)Nc1nccs1 1, O=C(CC(=O)c1ccccc1O)c1cccc(F)c1 1, Cc1cccc(/C=C/C(=O)c2cc(Br)ccc(=O)c2O)c1 1, CCOc1ccc(OCCSc2nc3ccccc3[nH]2)cc1 1, CCC1CCCCN1C(=S)NC(=O)c1ccc([N+](=O)[O-])cc1 (stereo not given) 1, O=C(NC(=S)N1CCN(c2ccc(Cl)cc2[N+](=O)[O-])CC1)c1ccco1 1, C=CCn1c(=S)[nH]c2sc3c(c2c1=O)CCC3 1, COc1cccc2[nH]c3c(N4CCCC(C)C4)ncnc3c12 (stereo not given) -1, CC1CCCCN1Cc1nc2c(c(=O)n(C)c(=O)n2C)n1CCc1ccccc1 (stereo not given) -1, CCCn1c(=N)c(C(=O)NCc2ccc3c(c2)OCO3)cc2c(=O)n3cccc(C)c3nc21 -1, CCCCCCN1C2=NCCN2c2ccccc21 -1, CCOc1ccc(NC(=O)Nc2cc(C)ccc2OC)cc1 1, Cc1cccc(C)c1NC(=S)NC(=O)c1ccccc1F 1, Cc1ccc(NC(=O)Cc2ccccc2Cl)cc1S(=O)(=O)N(C)C 1, COc1ccc(NC(=S)NC(NC(=O)/C=C/c2ccccc2)C(Cl)(Cl)Cl)cc1 (stereo not given) 1
